# Results from PubChem BioAssay (EPA / NIEHS).
# Where “and” joins values, the source holds several entries; their conditions need not be identical. Equal values may be shown once. Calls of active or inactive are those of the source. The calls were made as follows: active = hit-call score of the fitted dose curve at least 0.9, where 1 is the maximum; inactive = score below 0.9.
# Experiment: BSK_3C_TissueFactor: BioMAP Diversity Plus: 3C Assay for Tissue Factor Biomarker Activity (AID 2282997)
# Details: BioMAP 3C HUVEC, tissue factor biomarker readout; actives raise or lower the signal
# Method in brief: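 Dosing of human umbilical vein endothelial cells preceded a 24 h incubation. Tissue Factor was then read by ELISA, with increases and decreases both scored relative to DMSO controls.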
Structure (SMILES),outcome,AC50
Cc1cccc(N)c1,inactive,
FC(F)(F)C(F)(C(F)(F)F)C(F)(F)C(F)(F)CC1CO1 (stereo unspecified),inactive,
COP(=O)(O)OC,inactive,
CC(O)C(F)(F)C(F)(F)F (stereo unspecified),inactive,
OCC(F)(F)OC(F)(F)C(F)(F)OC(F)(F)C(F)(F)OC(F)(F)F,,30 µM (active) and 47.3 µM (active)

# Experiment: BSK_3C_uPAR: BioMAP Diversity Plus: 3C Assay for Urokinase-type plasminogen activator receptor (uPAR) Biomarker Activity (AID 2282998)
# Details: BioMAP 3C HUVEC, uPAR biomarker ELISA; actives raise or lower the signal
# Method in brief: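 In this endothelial cell-based assay, human umbilical vein primary cells were treated with chemicals and harvested at 24 h. uPAR was quantified using ELISA, with gains or losses fitted relative to DMSO controls.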
Structure (SMILES),outcome,AC50
OCC(F)(F)OC(F)(F)C(F)(F)OC(F)(F)C(F)(F)OC(F)(F)CO,inactive,
CCCCOCCOP(=O)(OCCOCCCC)OCCOCCCC,inactive,
c1cc2c3c(cccc3c1)CC2,inactive,
O=S(=O)(F)C(F)(F)C(F)(F)C(F)(F)C(F)(F)C(F)(F)C(F)(F)C(F)(F)C(F)(F)F,inactive,
N#Cc1c(-c2ccc(Cl)cc2)[nH]c(C(F)(F)F)c1Br,,469 nM (active)
ClC(Cl)=C(c1ccc(Cl)cc1)c1ccccc1Cl,,10500 nM (active)
CCN(CC)c1ccccc1,inactive,
O=C(O)C1C(C(=O)O)C2(Cl)C(Cl)=C(Cl)C1(Cl)C2(Cl)Cl (stereo unspecified),inactive,
CCCCCCCc1ccc(O)cc1,,38200 nM (active)
COC(=O)C(F)(F)C(F)(F)OC(F)(C(F)(F)F)C(F)(F)OC(F)=C(F)F (stereo unspecified),inactive,
CC(Cl)CN(C)C (stereo unspecified),inactive,
Cc1cccc(N)c1,inactive,
FC(F)(F)C(F)(C(F)(F)F)C(F)(F)C(F)(F)CC1CO1 (stereo unspecified),inactive,
COP(=O)(O)OC,,62 nM (active)
CC(O)C(F)(F)C(F)(F)F (stereo unspecified),inactive,
OCC(F)(F)OC(F)(F)C(F)(F)OC(F)(F)C(F)(F)OC(F)(F)F,,43.9 µM (active) and 46.4 µM (active)
